These results are taken from ChEMBL document CHEMBL1961873, “Compounds: GSK PKIS; Assays: Nanosyn kinase panel” (2012).

Experiment [1] addresses Serine/threonine-protein kinase MARK2 (Homo sapiens) (UniProt Q7KZI7). Conditions: at 1 µM.
Experiment [2] deals with PAS domain-containing serine/threonine-protein kinase (Homo sapiens) (UniProt Q96RG2). The following applies: at 0.1 µM.
For experiment [3] the target is unchanged. Conditions: at 1 µM.
The target in experiment [4] is Phosphorylase b kinase gamma catalytic chain, skeletal muscle/heart isoform (Homo sapiens) (UniProt Q16816). The following applies: at 0.1 µM.
For experiment [5] the target is unchanged. Conditions: at 1 µM.
Experiment [6] addresses T1, Phosphorylase b kinase gamma catalytic chain, liver/testis isoform (Homo sapiens) (UniProt P15735).
T1 sequence (whole entry): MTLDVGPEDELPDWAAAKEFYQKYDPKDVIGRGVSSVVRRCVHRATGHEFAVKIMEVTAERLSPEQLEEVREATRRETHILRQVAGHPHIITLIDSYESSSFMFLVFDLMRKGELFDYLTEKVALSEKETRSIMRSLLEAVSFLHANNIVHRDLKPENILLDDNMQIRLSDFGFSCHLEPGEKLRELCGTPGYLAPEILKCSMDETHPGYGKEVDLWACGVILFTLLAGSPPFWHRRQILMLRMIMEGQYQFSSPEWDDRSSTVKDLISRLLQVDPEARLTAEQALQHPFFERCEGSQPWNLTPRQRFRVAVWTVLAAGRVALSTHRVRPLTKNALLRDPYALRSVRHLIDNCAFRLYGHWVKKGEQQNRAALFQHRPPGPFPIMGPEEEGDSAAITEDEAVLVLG
Conditions: at 0.1 µM.

The target in experiment [7] is T1, Phosphorylase b kinase gamma catalytic chain, liver/testis isoform (Homo sapiens). Conditions: at 1 µM.
The target in experiment [8] is Serine/threonine-protein kinase pim-1 (Homo sapiens) (UniProt P11309). The following applies: at 0.1 µM.
For experiment [9] the target is unchanged. The following applies: at 1 µM.
In experiment [10] the target is Serine/threonine-protein kinase pim-2 (Homo sapiens) (UniProt Q9P1W9). Conditions: at 0.1 µM.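 Further: reported value is the mean percent inhibition of PIM2, measured in the GSK PKIS kinase inhibitor set screen.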
Chain of Serine/threonine-protein kinase pim-2 (Homo sapiens) (Q9P1W9 whole entry, looked up): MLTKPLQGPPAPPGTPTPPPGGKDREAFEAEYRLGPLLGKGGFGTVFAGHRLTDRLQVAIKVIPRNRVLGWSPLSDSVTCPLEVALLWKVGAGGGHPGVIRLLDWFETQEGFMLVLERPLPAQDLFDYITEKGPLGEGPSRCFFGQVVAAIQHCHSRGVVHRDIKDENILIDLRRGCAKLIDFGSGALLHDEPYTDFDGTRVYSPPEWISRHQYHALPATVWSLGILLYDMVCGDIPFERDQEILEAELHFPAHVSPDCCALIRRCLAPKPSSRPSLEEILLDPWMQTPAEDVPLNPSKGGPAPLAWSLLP

Chain of Serine/threonine-protein kinase pim-1 (Homo sapiens) (P11309 whole entry, looked up): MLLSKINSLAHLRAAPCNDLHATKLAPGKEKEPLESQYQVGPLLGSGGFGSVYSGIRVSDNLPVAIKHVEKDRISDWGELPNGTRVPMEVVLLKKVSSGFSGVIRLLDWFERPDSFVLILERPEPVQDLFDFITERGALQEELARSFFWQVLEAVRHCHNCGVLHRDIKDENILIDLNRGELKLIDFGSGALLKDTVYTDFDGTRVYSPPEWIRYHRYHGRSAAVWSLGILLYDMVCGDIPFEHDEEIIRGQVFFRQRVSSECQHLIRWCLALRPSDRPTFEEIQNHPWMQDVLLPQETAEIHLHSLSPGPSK
Chain of Phosphorylase b kinase gamma catalytic chain, skeletal muscle/heart isoform (Homo sapiens) (Q16816 whole entry, looked up, canonical isoform): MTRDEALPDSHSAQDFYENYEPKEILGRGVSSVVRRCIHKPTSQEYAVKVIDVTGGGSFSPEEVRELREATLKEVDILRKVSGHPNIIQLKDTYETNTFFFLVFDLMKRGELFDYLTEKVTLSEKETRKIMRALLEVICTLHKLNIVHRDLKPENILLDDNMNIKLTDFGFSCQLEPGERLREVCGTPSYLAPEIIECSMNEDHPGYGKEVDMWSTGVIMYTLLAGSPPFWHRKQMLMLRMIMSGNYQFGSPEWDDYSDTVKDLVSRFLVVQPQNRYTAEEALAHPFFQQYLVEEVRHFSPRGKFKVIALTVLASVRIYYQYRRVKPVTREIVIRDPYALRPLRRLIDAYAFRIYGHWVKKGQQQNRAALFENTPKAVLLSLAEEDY
Chain of PAS domain-containing serine/threonine-protein kinase (Homo sapiens) (Q96RG2 whole entry, the tested form may be a part): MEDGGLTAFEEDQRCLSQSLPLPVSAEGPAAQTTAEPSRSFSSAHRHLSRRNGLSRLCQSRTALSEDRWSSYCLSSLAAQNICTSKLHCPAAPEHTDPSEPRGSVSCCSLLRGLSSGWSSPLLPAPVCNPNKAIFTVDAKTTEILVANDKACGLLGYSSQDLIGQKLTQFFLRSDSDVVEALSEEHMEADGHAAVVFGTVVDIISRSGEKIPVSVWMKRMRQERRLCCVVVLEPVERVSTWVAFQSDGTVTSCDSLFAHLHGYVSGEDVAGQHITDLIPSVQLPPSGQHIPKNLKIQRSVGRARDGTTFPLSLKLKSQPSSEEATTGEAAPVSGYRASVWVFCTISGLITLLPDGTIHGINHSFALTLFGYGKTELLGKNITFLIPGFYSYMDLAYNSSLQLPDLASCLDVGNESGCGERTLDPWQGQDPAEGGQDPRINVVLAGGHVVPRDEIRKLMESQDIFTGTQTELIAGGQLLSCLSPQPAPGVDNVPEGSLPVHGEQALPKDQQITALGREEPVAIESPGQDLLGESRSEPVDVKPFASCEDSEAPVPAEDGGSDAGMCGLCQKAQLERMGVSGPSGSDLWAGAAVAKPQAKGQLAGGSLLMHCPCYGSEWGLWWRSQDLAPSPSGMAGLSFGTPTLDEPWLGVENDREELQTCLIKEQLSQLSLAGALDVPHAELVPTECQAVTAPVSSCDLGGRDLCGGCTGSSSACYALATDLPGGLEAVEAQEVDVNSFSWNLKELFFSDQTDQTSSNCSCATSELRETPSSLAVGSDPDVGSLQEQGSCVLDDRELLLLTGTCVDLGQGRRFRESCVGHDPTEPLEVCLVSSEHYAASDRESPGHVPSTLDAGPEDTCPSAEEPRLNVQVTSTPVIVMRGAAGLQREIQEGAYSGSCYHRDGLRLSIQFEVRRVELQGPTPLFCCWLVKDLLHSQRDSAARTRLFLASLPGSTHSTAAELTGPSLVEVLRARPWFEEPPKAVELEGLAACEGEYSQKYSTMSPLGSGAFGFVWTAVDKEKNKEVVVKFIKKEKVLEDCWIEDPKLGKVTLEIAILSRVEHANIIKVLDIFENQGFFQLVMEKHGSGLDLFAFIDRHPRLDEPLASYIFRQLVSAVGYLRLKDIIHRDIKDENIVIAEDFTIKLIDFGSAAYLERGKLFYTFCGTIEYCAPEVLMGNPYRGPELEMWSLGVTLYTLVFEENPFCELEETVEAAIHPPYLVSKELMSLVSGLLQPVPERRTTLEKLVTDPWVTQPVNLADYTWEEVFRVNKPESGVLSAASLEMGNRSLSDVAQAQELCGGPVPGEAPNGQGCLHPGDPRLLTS
Chain of Serine/threonine-protein kinase MARK2 (Homo sapiens) (Q7KZI7 whole entry, the tested form may be a part): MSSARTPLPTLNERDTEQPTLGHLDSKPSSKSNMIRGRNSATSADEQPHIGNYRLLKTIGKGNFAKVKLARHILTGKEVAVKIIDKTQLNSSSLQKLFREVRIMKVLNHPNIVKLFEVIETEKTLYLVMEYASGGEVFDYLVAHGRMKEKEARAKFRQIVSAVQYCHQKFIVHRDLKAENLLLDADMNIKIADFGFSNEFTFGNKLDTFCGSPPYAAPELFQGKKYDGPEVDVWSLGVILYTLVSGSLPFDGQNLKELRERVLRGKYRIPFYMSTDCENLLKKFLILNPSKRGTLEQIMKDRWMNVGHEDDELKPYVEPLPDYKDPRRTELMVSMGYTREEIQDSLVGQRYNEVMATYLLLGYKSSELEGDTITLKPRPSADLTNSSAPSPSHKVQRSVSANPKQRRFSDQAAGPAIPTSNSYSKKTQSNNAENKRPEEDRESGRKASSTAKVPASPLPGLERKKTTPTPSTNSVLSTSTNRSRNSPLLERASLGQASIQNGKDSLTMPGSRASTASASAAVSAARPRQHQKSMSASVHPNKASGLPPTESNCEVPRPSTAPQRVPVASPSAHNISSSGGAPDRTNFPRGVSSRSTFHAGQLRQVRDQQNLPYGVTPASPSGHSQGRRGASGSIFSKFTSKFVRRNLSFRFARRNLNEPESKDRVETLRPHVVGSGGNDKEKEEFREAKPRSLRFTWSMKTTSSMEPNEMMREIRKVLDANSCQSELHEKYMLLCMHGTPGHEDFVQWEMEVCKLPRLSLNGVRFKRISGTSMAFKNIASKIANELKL

Regarding `[O-][S+]1CCN(Cc2ccc(-c3ccc4ncnc(Nc5ccc(OCc6ccccc6)c(Cl)c5)c4c3)o2)CC1`, the inhibition is 2.27% in experiment [1]; 0.68% in [2]; -0.53% in experiment [3]; 3.63% in [4]; 3.41% in [5]; 2.31% in [6]. For the same molecule, the inhibition in experiment [7] was -0.04%; in experiment [8] it was 0.56%; in experiment [9], 1.25%; in experiment [10], 0.46%.

As to `NS(=O)(=O)c1ccc(-c2cc3ccncc3cc2OCc2ccccc2)cc1`, the inhibition was -0.56% in experiment [1]; -0.27% in [2]; 0.09% in experiment [3]; 3.43% in experiment [4]; 8.39% in experiment [5]; 5.17% in [6]. The inhibition in experiment [7] is 5.11%; in experiment [8], 0.14%; in [9], 0.86%; in [10], -0.34%.

Regarding `NS(=O)(=O)c1cccc(Nc2cc(-c3ccc(F)cc3)n[nH]2)c1`, the inhibition in [1] amounted to 9.04%; in [2] it was 0.67%; in experiment [3], 2.88%; in experiment [4] it was 2.8%; in [5], 14.5%; in experiment [6], 4.37%. Moreover, the inhibition came out at 8.84% in experiment [7], 1.38% in experiment [8], 1.68% in [9] and 0.15% in experiment [10].

For `OCc1ccc(-c2nc(-c3ccccn3)c(-c3ccc4c(c3)OCO4)[nH]2)cc1`, the inhibition in experiment [1] was 2.05%; in [2], 0.83%; in experiment [3] it was -1.14%; in [4], 2.77%; in experiment [5], -6%; in [6], 5.91%. Further, the inhibition came out at 2.21% in [7], 0.78% in experiment [8], 0.98% in experiment [9] and 0.72% in experiment [10].

As for `COc1ccc2ncnc(Nc3ccc(OCc4ccccc4)cc3)c2c1`, the inhibition in experiment [1] was 0.4%; in experiment [2], -0.03%; in experiment [3], 2.46%; in [4], 4.44%; in experiment [5], 4.51%; in [6] it was 1.92%. For the same molecule, the inhibition in [7] was 2.81%; in experiment [8], 0.17%; in experiment [9] it was 0.4%; in experiment [10] it was -0.18%.

Take `COc1cc2ncnc(Nc3ccc4c(cnn4Cc4ccccc4)c3)c2cc1OC`: the inhibition is 3.96% in experiment [1]; 0.55% in [2]; -0.09% in experiment [3]; 3.79% in experiment [4]; 8.41% in experiment [5]; 2.67% in experiment [6]. For the same molecule, the inhibition in experiment [7] amounted to 2.41%; in experiment [8], 0.14%; in experiment [9] it was 1.19%; in experiment [10] it was 0.05%.

With `COc1cc2ncn(-c3cc(OCc4ccccc4S(C)(=O)=O)c(C#N)s3)c2cc1OC`, the inhibition in experiment [1] was determined as 70.7%; in [2], 0.91%; in [3] it was 0.31%; in experiment [4], 45.2%; in [5] it was 76.5%; in [6], 4.94%. For the same molecule, the inhibition in experiment [7] is 10.9%; in experiment [8], 0.71%; in [9], 0.97%; in experiment [10] it was 0.9%.

For `Cc1ccc(NC(=O)CC2CC2)cc1-c1ccc(C(=O)NCC2CC2)cc1`, the inhibition in experiment [1] was 0.03%; in experiment [2], -0.28%; in experiment [3], 0.77%; in [4] it was 3.12%; in [5], 5.93%; in experiment [6], 4.45%. For the same molecule, the inhibition is 4.9% in experiment [7], 1.51% in experiment [8], 0.73% in experiment [9] and -0.33% in experiment [10].

Turning to `NC(=O)c1cccc(Nc2nccc(Nc3cccc(F)c3)n2)c1`, the inhibition in experiment [1] is 3.47%; in experiment [2], 1.27%; in [3], 0.17%; in [4], -0.51%; in experiment [5] it was 3.35%; in experiment [6], 1.29%. Moreover, the inhibition in experiment [7] was 0.54%; in experiment [8], -0.04%; in [9], -0.4%; in experiment [10] it was -0.05%.

`COC(=O)c1cncc(/C=C/c2c(C)cc(O)cc2C)c1`: the inhibition was -0.07% in experiment [1]; -0.51% in experiment [2]; 1.51% in [3]; 1.77% in experiment [4]; 4.16% in [5]; 4.23% in experiment [6]. The inhibition in experiment [7] is 6.97%; in experiment [8], 1.57%; in [9], 1.55%; in experiment [10], -0.56%.

With `O=S(=O)(CCOCc1ccc(-c2ccc3ncnc(Nc4ccc(OCc5cccc(F)c5)c(Cl)c4)c3c2)o1)c1ccccc1`, the inhibition in [1] was 3.35%; in experiment [2] it was -0.23%; in [3], -0.13%; in experiment [4], 1.12%; in [5], 5.02%; in [6], 1.75%. Further, the inhibition in experiment [7] was -0.77%; in [8], 1.1%; in experiment [9], 2.1%; in experiment [10], 0.88%.

On to `Cc1ccc2c(-c3ccnc(Nc4ccc5c(c4)OCCO5)n3)c(-c3ccc(C(F)(F)F)cc3)nn2n1`, for which the inhibition in experiment [1] worked out at 2.02%; in experiment [2] it was 1.16%; in experiment [3], 1.48%; in [4], 3.21%; in experiment [5], 1.99%; in experiment [6], 1.58%. The inhibition in experiment [7] is 1.14%; in experiment [8] it was -0.32%; in experiment [9] it was 0.3%; in experiment [10], 0.44%.

In the case of `COc1cccc(-n2nc(C)c3c(N/N=C(\C)c4ccncc4)ncnc32)c1`, the inhibition worked out at 0.88% in [1]; 1.38% in experiment [2]; 0.57% in experiment [3]; 0.48% in experiment [4]; 2.64% in [5]; 0.83% in [6]. Also, the inhibition in [7] is 0.29%; in experiment [8], -0.49%; in experiment [9] it was 0.18%; in experiment [10], -0.5%.

On to `COc1cc(/C=N/Nc2ncnc3c2cnn3C(C)C)ccc1O`, for which the inhibition in experiment [1] was 1.32%; in experiment [2], -0.76%; in experiment [3], -1.33%; in experiment [4], 2.28%; in experiment [5], 5.02%; in [6] it was -0.14%. Also, the inhibition was 1.57% in experiment [7], 0.52% in experiment [8], 2.04% in experiment [9] and 0.9% in [10].

Take `O=C1Nc2ccccc2/C1=C/Nc1ccc2[nH]c(=O)[nH]c2c1`: the inhibition in experiment [1] worked out at 13.4%; in [2] it was 12.4%; in [3], 64.1%; in [4], 10.5%; in [5] it was 42.6%; in experiment [6], 7.44%. Moreover, the inhibition in [7] was 21.4%; in experiment [8] it was -0.21%; in [9] it was 2.44%; in [10] it was 0.27%.

As for `CCn1c(-c2nonc2N)nc2c(C#CC(C)(C)O)nc(OCCNC)cc21`, the inhibition is 10.6% in experiment [1]; -1.05% in experiment [2]; 0.6% in [3]; 1.42% in experiment [4]; 4.25% in experiment [5]; 3.52% in experiment [6]. For the same molecule, the inhibition in experiment [7] was 4.33%; in experiment [8], 1.82%; in experiment [9], 4.29%; in experiment [10], -0.54%.

In the case of `NS(=O)(=O)c1cccc(-c2cc3ccncc3cc2OCc2ccccc2)c1`, the inhibition in [1] was 4.78%; in experiment [2], 0.61%; in [3], -0.76%; in experiment [4], 4.05%; in experiment [5], 7.24%; in experiment [6], 4.91%. Also, the inhibition came out at 3.55% in experiment [7], 1.01% in experiment [8], 0.91% in experiment [9] and 0.27% in experiment [10].

Usually inhibition stands for the change of the read-out against control, counted positive when it falls.
